# Experimental data reported in PubChem BioAssay.
# Values joined by “and” are separate entries in the source; they are usually repeats but may differ in a detail not shown here. Equal entries are not always repeated. Active and inactive are the calls of the source.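 The calls were made as follows, unless noted: active = compounds whose cell count with miR-34 switched on is under 0.7 times the count with it off; inactive = the rest.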
# How the values were obtained:
# [1] = system: Aerobactin synthetase IucA (Klebsiella pneumoniae); assay: inhibition of K. pneumoniae IucA enzyme – biochemical, Tocris library, absorbance (AID 1345561; call rule not given here;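 also: 100% = enzyme without compound and 0% = no enzyme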); conditions: purified IucA enzyme assay, absorbance (OD) read-out; stronger effect = lower value;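 tested at 8 µM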
# [2] = viability loss with induced miR-34 in A549 – imaging, A549 dox-inducible miR-34, nuclei and caspase counts, primary screen (AID 1347080); conditions: A549 miR-34 inducible, Hoechst nuclei count, 48 h
# [3] = galactose survival enhancers in mitochondrial complex I cybrids – cell-based, galactose medium, ATP luminescence, primary screen (AID 1645843;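 active = z-score of at least 1.8 in each of two replicates, scored against plate mean and spread of sample wells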;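 also: positive z means more ATP and so rescue of galactose-driven cybrid death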); conditions: complex I mutant cybrid cells, 72 h, stronger effect = higher value
# [4] = stronger effect = lower value, cell number ratio, induced over uninduced
# [5] = measured here: relative caspase fold change +Dox/-Dox
# [6] = measured here: total cells with miR-34 induction, stronger effect = lower value
# [7] = measured here: total cells without miR-34 induction
Structure (SMILES),remaining activity [1],"fold change [2, 4]","fold change [2, 5]","cell count [2, 6]","cell count [2, 7]",z-score [3]
NC(=NC1C2CC3CC(C2)CC1C3)Nc1ccc(I)cc1 (stereo not drawn),126% (inactive),1.12 (inactive),0.649,2830,2540,-0.39 (inactive)
CCCCc1nn(-c2ccccc2C(F)(F)F)c(=O)n1Cc1ccc(-c2ccccc2S(=O)(=O)NC(=O)c2sccc2C)cc1,91.8% (inactive),0.921 (inactive),1.21,7450,8080,4.89 (active)
CNc1cc(OC)c(C(=O)N[C@@H]2CCN(Cc3ccccc3)[C@@H]2C)cc1Cl (racemic),104% (inactive),0.926 (inactive),1.02,8160,8810,-0.56 (inactive)
COC(=O)C1=C(C)NC(C)=C(C(=O)OCCSc2ccccc2)C1C (stereo not drawn),91.1% (inactive),0.923 (inactive) and 0.85 (inactive),0.923 and 0.966,2710 and 6700,2930 and 7880,-0.87 (inactive)
O=C(/C=C/c1ccccc1)NC(NC(=S)Nc1ccc(Cl)cc1)C(Cl)(Cl)Cl (stereo not drawn),118% (inactive),0.939 (inactive),1.5,2530,2700,-0.74 (inactive)
NC(C(=O)O)c1cc(O)cc(O)c1 (stereo not drawn),101% (inactive),0.987 (inactive),0.844,9310,9430,-0.435 (inactive)
N=C(N)S/C=C\C(=O)O,104% (inactive),0.952 (inactive),0.563,8330,8750,-0.28 (inactive)
NS(=O)(=O)c1nn2cc(-c3ccccc3)nc2s1,99.1% (inactive),1.09 (inactive),0.795,4960,4530,-0.585 (inactive)
OC1CCC(Nc2nc(-c3ccccc3)nc3[nH]ccc23)CC1 (stereo not drawn),112% (inactive),0.975 (inactive),1.31,8990,9220,1.67 (inactive)
N#Cc1ccc(NCCNCC(=O)N2CCC[C@H]2C#N)nc1,110% (inactive),0.825 (inactive),2.19,8330,10100,0.41 (inactive)
C1CC[C@H]2[N]=[Pt]=[N][C@@H]2C1.O=C(O)C(=O)O,86.1% (inactive),0.928 (inactive),1.09,4040,4350,3.04 (active)
O=C(NCCCN1CCCCCC1)C(c1ccccc1)C1CCCCC1 (stereo not drawn),115% (inactive),0.949 (inactive),0.832,8370,8820,-0.905 (inactive)
CCCCc1nc2ccn(CC(=O)N(C)C)c(=O)c2n1Cc1ccc(-c2ccccc2-c2nn[nH]n2)cc1,111% (inactive),1.01 (inactive),0.927,8240,8192,-0.18 (inactive)
CO[C@]12C[C@@H](COC(=O)c3cncc(Br)c3)CN(C)[C@@H]1CC1=CN(C)C3C=CC=C2C13 (stereo partly drawn),107% (inactive),0.94 (inactive),0.794,7700,8200,0.455 (inactive)
C=CCNC(=O)c1cc([N+](=O)[O-])cc2c(=O)[nH]c(Nc3ccc(Cl)c(Cl)c3)nc12,116% (inactive),0.926 (inactive),0.827,8840,9550,-0.09 (inactive)
O=C(O)c1ccc(/C=C2/SC(=S)N(c3cccc(C(F)(F)F)c3)C2=O)cc1,83.1% (inactive),0.837 (inactive),1.71,8080,9650,-0.215 (inactive)
Cn1cc(/C=C2/C(=O)Nc3cccnc32)c2ccccc21,89.8% (inactive),0.833 (inactive),1.45,2650,3180,-0.435 (inactive)
CSc1ccc([C@H]2CN3CCC[C@H]3c3ccccc32)cc1,123% (inactive),0.927 (inactive),1.33,7680,8280,-0.51 (inactive)
O=S(c1ccccc1)c1ccc2nnnn2n1 (stereo not drawn),106% (inactive),1.59 (inactive),0.481,3220,2020,-0.805 (inactive)
COc1cc(N)c(Cl)cc1C(=O)CCC1CCN(CCNS(C)(=O)=O)CC1,97.5% (inactive),0.928 (inactive),0.69,9240,9960,1.25 (inactive)
CC1(C(=O)O)NCCc2cc(O)c(O)cc21 (stereo not drawn),123% (inactive),0.987 (inactive),0.804,8540,8650,-0.015 (inactive)
Cc1cc(C(=O)O)sc1C(N)C(=O)O (stereo not drawn),83.4% (inactive),0.995 (inactive),1.22,8770,8820,0.285 (inactive)
N[C@@H]1CCN(O)C1=O,121% (inactive),0.981 (inactive),0.836,9080,9260,0.66 (inactive)
O=C(Nc1ccccc1)N[C@H]1C[C@H](C(=O)O)Nc2cc(Cl)cc(Cl)c21,104% (inactive),0.916 (inactive),0.915,8670,9460,0.995 (inactive)

Structure (SMILES),remaining activity [1],"fold change [2, 4]","fold change [2, 5]","cell count [2, 6]","cell count [2, 7]",z-score [3]
O=C(O)c1ccc(-c2ccc3cc(C45CC6CC(CC(C6)C4)C5)c(O)cc3c2)cc1,87.5% (inactive),1.14 (inactive),1.52,1990,1740,-0.695 (inactive)
CCCCCN=c1ccn(Cc2ccccc2)c2ccccc12,114% (inactive),1.09 (inactive),0.778,1550,1420,-0.705 (inactive)
C/C(O)=C1/C(=O)[C@@H]2[C@H]3c4c[nH]c5cccc(c45)C[C@H]3C(C)(C)N2C1=O,119% (inactive),0.988 (inactive),1.54,6050,6130,-0.525 (inactive)
c1cc2c(cc1C1CCCCC1)c1c3n2CCNC3CCC1 (stereo not drawn),102% (inactive),1.06 (inactive),1.07,430,406,-1.23 (inactive)
N#Cc1cc2[nH]c(=O)c(=O)[nH]c2cc1[N+](=O)[O-],113% (inactive),0.891 (inactive),1.62,9010,10100,0.095 (inactive)
Cc1nn(C)c2nc(NNC(=O)Nc3cc(Cl)nc(Cl)c3)cc(C(C)C)c12,121% (inactive),0.867 (inactive) and 1.06 (inactive),1.04 and 1.03,5060 and 4050,5840 and 3820,-0.55 (inactive)
C[C@@H]1C(=O)OC2[C@H](O)C34[C@H]5C[C@@H](C(C)(C)C)[C@]36[C@@H](OC(=O)[C@@H]6O)O[C@@]4(C(=O)O5)[C@]21O (stereo partly drawn),112% (inactive),0.923 (inactive),0.53,8430,9140,-0.225 (inactive)
C[C@@H]1O[C@@]2(CS1)CN1CCC2CC1 (racemic),111% (inactive),0.892 (inactive),1.88,8540,9570,0.375 (inactive)
CC(C)c1ccc2c(c1)CC[C@H]1[C@](C)(CN)CCC[C@]21C,101% (inactive),0.931 (inactive) and 0.9 (inactive),0.286 and 1.62,5370 and 346,5760 and 384,-0.56 (inactive)
Clc1cccc(C=NC=Nc2cccc(Cl)c2)c1,117% (inactive),0.902 (inactive),0.788,8200,9090,0.99 (inactive)
CCCNC(=O)N1N=C(c2ccc(N)cc2)c2cc3c(cc2C1C)OCO3 (stereo not drawn),101% (inactive),0.903 (inactive),1.06,8160,9040,0.065 (inactive)
CN1CCN(CCc2ccc(Cl)c(Cl)c2)CC1,124% (inactive),1.04 (inactive),1.01,7800,7520,-0.73 (inactive)
BrC1C(Br)C(Br)C(Br)C(Br)C1Br (stereo not drawn),107% (inactive),1.04 (inactive),1.17,7970,7680,-0.62 (inactive)
Cc1ccccc1N=C(N)Nc1ccccc1C,93.4% (inactive),0.944 (inactive),0.72,8710,9220,-0.035 (inactive)
N[C@@H](CSS(=O)(=O)O)C(=O)O,94.5% (inactive),0.893 (inactive),0.93,8240,9220,-0.57 (inactive)
CCS(=O)(=O)N(C)[C@H]1c2cc(C#N)ccc2OC(C)(C)[C@@H]1O (racemic),119% (inactive),0.884 (inactive),1.36,9180,10400,0.85 (inactive)
Cc1noc(NS(=O)(=O)c2cccc3c(N(C)C)cccc23)c1C,116% (inactive),0.967 (inactive),0.84,8350,8630,-0.135 (inactive)
CC(=O)N[C@H](Cc1c[nH]c2ccccc12)C(=O)OCc1cc(C(F)(F)F)cc(C(F)(F)F)c1,106% (inactive),0.923 (inactive),0.896,8110,8790,-0.035 (inactive)
CC1Nc2ccc(Cl)cc2S(=O)(=O)N1 (stereo not drawn),102% (inactive),0.919 (inactive),0.718,8550,9300,0.035 (inactive)
N[C@@H](Cn1ccc(=O)n(Cc2ccccc2C(=O)O)c1=O)C(=O)O,102% (inactive),0.972 (inactive),1.26,8660,8900,0.025 (inactive)
O=C(Nc1ccccc1)C12CC1/C(=N\O)c1ccccc1O2 (stereo not drawn),107% (inactive),0.911 (inactive),0.471,7010,7700,0.135 (inactive)
FC(F)(F)c1cccc(-c2noc(-c3cc(-c4ccccc4)c(C(F)(F)F)s3)n2)c1,101% (inactive),0.966 (inactive) and 0.884 (inactive),1.01 and 0.898,5830 and 8210,6040 and 9290,0.175 (inactive)
CC(N)(C(=O)O)c1ccc(-c2nn[nH]n2)cc1 (stereo not drawn),94.5% (inactive),0.913 (inactive),0.762,8200,8980,1.42 (inactive)
CC(C)[C@H](NS(=O)(=O)c1ccc(-c2ccc(Br)cc2)cc1)C(=O)O,100% (inactive),0.908 (inactive),1.47,8980,9890,0.745 (inactive)
